According to the supplement of paper PMC10849652:
About 8,800 targets were measured; listed, in parts, are those with a hit and a random draw of the rest. About 0.5% of all pairs of compound and target were hits.

Columns and labels:
Test in all cases: log2 fold change, soluble protein after heating vs DMSO (PISA); higher = thermal stabilisation; K562 lysate, 10 uM; active = over 0.2 and 3.5 SD of the protein, either way, in both replicates (recomputed)
erlotinib = compound: C#Cc1cccc(Nc2ncnc3cc(OCCOC)c(OCCOC)cc23)c1 [erlotinib]
Procedure, shortened: (§1)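 K562 pellets were dounce-homogenised in PBS pH 7.4 containing 1 mM MgCl2, and the crude extract, at 1 mg/mL protein, was exposed to 10 μM compound for 30 min. Aliquots were heated for 3 min across 48°C-58°C, pooled, brought to 0.5% NP-40 at 4°C and spun at 21,000xg for 90 min, with the supernatant taken as soluble protein. TMTpro 16plex LC-MS/MS with equalised channel sums quantified that protein. Values are log-two fold changes in thermal stability relative to solvent controls, taken from duplicates.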

[1] = compound: C/C(=N\NC(=O)C1=CC(=CC=C1)S(=O)(=O)N2CCOCC2)/C3=C(C=CC(=C3)Cl)O
Procedure, shortened: as §1

[2] = compound: C1=CC(=CC=C1C2=NC3=C(N2)C=C(C=C3)C(=O)N)OC4=CC=C(C=C4)Cl
Procedure, shortened: as §1

[3] = compound: C1=CC2=C(C=CC(=C2)/C=C\3/C(=O)NC(=NCC4=CC=CS4)S3)N=C1
Procedure, shortened: as §1

[4] = compound: C1=CC2=NC=CN=C2C=C1/C=C/3\C(=O)NC(=O)S3
Procedure, shortened: as §1

[5] = compound: C1=CC=C(C=C1)C2=NC(=C(N2)C3=CC=NC=C3)C4=CC(=C(C=C4)Cl)O
Procedure, shortened: as §1

[6] = compound: C1=CC=C2C(=C1)C3=NNC4=CC=CC(=C43)C2=O
Procedure, shortened: as §1

[7] = compound: C1CCN(C1)C(=O)NC2=CC=CC(=C2)NC3=NC=C(C(=N3)NCCC4=CN=CN4)Br
Procedure, shortened: as §1

[8] = compound: C1CN(CCC1(CC2=CC=C(C=C2)Cl)N)C3=NC=NC4=C3C=CN4
Procedure, shortened: as §1

IRAK-1-4 Inhibitor I = compound: C1COCCN1CCN2C3=CC=CC=C3N=C2NC(=O)C4=CC(=CC=C4)[N+](=O)[O-] [IRAK-1-4 Inhibitor I]
Procedure, shortened: as §1

Measured: log2 fold change

ZFYVE19 (UniProt Q96K21)
inactive: erlotinib -0.017 | [1] -0.056 | [2] 0.016 | [3] -0.024 | [4] -0.026 | [5] 0.055 | [6] 0.007 | [7] -0.031 | [8] 0.012 | IRAK-1-4 Inhibitor I -0.027

WDCP (UniProt Q9H6R7)
inactive: erlotinib -0.06 | [1] 0.091 | [2] 0.079 | [3] 0.018 | [4] 0.024 | [5] 0 | [6] -0.011 | [7] -0.022 | [8] 0.002 | IRAK-1-4 Inhibitor I 0.024

XPNPEP1 isoform 3 (UniProt Q9NQW7)
inactive: erlotinib -0.001 | [1] 0.023 | [2] -0.019 | [3] 0.001 | [4] -0.007 | [5] -0.005 | [6] -0.011 | [7] -0.006 | [8] 0.005 | IRAK-1-4 Inhibitor I 0.009

XPO6 (UniProt Q96QU8)
inactive: erlotinib 0.091 | [1] -0.024 | [2] -0.028 | [3] 0.031 | [4] -0.012 | [5] -0.003 | [6] -0.072 | [7] -0.007 | [8] -0.028 | IRAK-1-4 Inhibitor I 0.003

UNC13D (UniProt Q70J99)
inactive: erlotinib 0.019 | [1] 0.023 | [2] -0.049 | [3] 0.02 | [4] 0.025 | [5] -0.007 | [6] -0.009 | [7] 0.005 | [8] 0.013 | IRAK-1-4 Inhibitor I 0.022

YTHDC2 (UniProt Q9H6S0)
inactive: erlotinib -0.008 | [1] 0.065 | [2] 0.012 | [3] 0.027 | [4] 0.02 | [5] -0.001 | [6] 0.074 | [7] -0.019 | [8] 0.029 | IRAK-1-4 Inhibitor I 0.002

VPS33A (UniProt Q96AX1)
inactive: erlotinib 0.024 | [1] 0.005 | [2] 0.024 | [3] 0.035 | [4] 0.018 | [5] -0.006 | [6] -0.023 | [7] -0.025 | [8] 0.036 | IRAK-1-4 Inhibitor I 0.015

WDR41 (UniProt Q9HAD4)
inactive: erlotinib -0.071 | [1] -0.044 | [2] -0.021 | [3] 0.015 | [4] -0.027 | [5] -0.113 | [6] 0.031 | [7] -0.091 | [8] 0.049 | IRAK-1-4 Inhibitor I 0.029

WDR3 (UniProt Q9UNX4)
inactive: erlotinib -0.036 | [1] -0.013 | [2] -0.044 | [3] -0.012 | [4] 0.027 | [5] -0.015 | [6] 0.026 | [7] 0.007 | [8] -0.04 | IRAK-1-4 Inhibitor I -0.02

WRN (UniProt Q14191)
inactive: erlotinib -0.003 | [1] -0.048 | [2] 0.005 | [3] 0.006 | [4] 0.057 | [5] 0.011 | [6] -0.077 | [7] 0.02 | [8] -0.012 | IRAK-1-4 Inhibitor I -0.013

VAV1 (UniProt P15498)
inactive: erlotinib 0.02 | [1] 0.081 | [2] -0.022 | [3] 0.001 | [4] -0.043 | [5] 0.037 | [6] -0.082 | [7] -0.004 | [8] -0.002 | IRAK-1-4 Inhibitor I -0.009

USP16 (UniProt Q9Y5T5)
inactive: erlotinib -0.002 | [1] -0.01 | [2] -0.01 | [3] -0.002 | [4] 0.011 | [5] 0.036 | [6] -0.016 | [7] -0.028 | [8] -0.005 | IRAK-1-4 Inhibitor I -0.033

ZNF318 (UniProt Q5VUA4)
inactive: erlotinib 0.026 | [1] -0.033 | [2] -0.054 | [3] -0.015 | [4] -0.078 | [5] 0.003 | [6] 0.004 | [7] 0.023 | [8] 0.004 | IRAK-1-4 Inhibitor I 0.012

ZNF451 (UniProt Q9Y4E5)
inactive: erlotinib 0.036 | [1] -0.064 | [2] -0.007 | [3] -0.002 | [4] -0.032 | [5] 0.002 | [6] -0.014 | [7] -0.096 | [8] 0.026 | IRAK-1-4 Inhibitor I -0.009

WDR36 (UniProt Q8NI36)
UniProt Q8NI36, sequence (Q8NI36 whole entry, looked up): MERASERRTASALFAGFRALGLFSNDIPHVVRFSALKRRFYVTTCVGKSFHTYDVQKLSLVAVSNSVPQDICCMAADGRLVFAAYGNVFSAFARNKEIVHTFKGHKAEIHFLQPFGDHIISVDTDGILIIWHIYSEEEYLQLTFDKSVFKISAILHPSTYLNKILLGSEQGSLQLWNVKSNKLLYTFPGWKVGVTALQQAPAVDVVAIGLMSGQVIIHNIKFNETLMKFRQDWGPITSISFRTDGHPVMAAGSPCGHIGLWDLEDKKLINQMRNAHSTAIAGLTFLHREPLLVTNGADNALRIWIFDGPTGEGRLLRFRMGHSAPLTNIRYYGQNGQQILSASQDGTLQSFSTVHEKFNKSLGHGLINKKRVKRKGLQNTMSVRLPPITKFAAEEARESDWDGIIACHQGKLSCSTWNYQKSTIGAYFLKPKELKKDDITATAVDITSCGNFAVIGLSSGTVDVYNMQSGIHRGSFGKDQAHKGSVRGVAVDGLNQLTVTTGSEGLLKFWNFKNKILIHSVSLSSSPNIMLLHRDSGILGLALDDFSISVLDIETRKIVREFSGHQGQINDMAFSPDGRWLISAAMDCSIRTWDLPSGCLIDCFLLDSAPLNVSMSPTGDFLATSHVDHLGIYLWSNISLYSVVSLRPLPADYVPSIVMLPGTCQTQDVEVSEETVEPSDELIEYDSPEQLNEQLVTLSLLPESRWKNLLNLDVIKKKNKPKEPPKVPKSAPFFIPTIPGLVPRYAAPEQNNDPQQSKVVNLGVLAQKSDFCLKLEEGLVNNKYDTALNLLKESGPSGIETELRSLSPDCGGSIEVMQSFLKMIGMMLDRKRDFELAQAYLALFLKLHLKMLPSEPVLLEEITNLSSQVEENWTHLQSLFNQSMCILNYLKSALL
inactive: erlotinib 0 | [1] 0.02 | [2] -0.031 | [3] 0.027 | [4] -0.025 | [5] 0.017 | [6] 0.008 | [7] 0.014 | [8] 0.004 | IRAK-1-4 Inhibitor I -0.049

VAC14 (UniProt Q08AM6)
inactive: erlotinib -0.007 | [1] 0.02 | [2] -0.004 | [3] 0.032 | [4] 0.024 | [5] -0.006 | [6] -0.023 | [7] 0.006 | [8] 0.015 | IRAK-1-4 Inhibitor I 0.024

WDR20 isoform 7 (UniProt Q8TBZ3)
UniProt Q8TBZ3, sequence (Q8TBZ3 whole entry, looked up): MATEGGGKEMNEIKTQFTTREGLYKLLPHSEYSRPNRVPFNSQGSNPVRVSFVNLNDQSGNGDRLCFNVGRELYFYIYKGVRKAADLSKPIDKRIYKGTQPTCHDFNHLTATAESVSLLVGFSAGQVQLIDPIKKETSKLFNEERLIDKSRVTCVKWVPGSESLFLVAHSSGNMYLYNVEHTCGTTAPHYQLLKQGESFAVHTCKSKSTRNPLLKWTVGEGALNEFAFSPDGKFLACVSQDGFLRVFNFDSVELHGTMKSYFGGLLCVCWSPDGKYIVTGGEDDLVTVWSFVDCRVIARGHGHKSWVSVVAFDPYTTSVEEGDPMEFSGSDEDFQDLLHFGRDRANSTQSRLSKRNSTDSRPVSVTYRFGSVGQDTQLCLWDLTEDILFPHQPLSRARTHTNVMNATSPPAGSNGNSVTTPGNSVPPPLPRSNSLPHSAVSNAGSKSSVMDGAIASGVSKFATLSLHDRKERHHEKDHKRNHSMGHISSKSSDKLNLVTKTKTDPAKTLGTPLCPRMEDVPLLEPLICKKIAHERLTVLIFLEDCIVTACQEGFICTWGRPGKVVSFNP
inactive: erlotinib -0.001 | [1] -0.105 | [2] 0.043 | [3] 0.04 | [4] -0.117 | [5] 0.094 | [6] -0.016 | [7] -0.05 | [8] 0.092 | IRAK-1-4 Inhibitor I 0.026

VPS37B (UniProt Q9H9H4)
inactive: erlotinib -0.046 | [1] 0.078 | [2] 0.059 | [3] 0.002 | [4] -0.011 | [5] 0.031 | [6] 0 | [7] 0.043 | [8] 0.098 | IRAK-1-4 Inhibitor I -0.012

VCPIP1 (UniProt Q96JH7)
UniProt Q96JH7, sequence (Q96JH7 whole entry, looked up): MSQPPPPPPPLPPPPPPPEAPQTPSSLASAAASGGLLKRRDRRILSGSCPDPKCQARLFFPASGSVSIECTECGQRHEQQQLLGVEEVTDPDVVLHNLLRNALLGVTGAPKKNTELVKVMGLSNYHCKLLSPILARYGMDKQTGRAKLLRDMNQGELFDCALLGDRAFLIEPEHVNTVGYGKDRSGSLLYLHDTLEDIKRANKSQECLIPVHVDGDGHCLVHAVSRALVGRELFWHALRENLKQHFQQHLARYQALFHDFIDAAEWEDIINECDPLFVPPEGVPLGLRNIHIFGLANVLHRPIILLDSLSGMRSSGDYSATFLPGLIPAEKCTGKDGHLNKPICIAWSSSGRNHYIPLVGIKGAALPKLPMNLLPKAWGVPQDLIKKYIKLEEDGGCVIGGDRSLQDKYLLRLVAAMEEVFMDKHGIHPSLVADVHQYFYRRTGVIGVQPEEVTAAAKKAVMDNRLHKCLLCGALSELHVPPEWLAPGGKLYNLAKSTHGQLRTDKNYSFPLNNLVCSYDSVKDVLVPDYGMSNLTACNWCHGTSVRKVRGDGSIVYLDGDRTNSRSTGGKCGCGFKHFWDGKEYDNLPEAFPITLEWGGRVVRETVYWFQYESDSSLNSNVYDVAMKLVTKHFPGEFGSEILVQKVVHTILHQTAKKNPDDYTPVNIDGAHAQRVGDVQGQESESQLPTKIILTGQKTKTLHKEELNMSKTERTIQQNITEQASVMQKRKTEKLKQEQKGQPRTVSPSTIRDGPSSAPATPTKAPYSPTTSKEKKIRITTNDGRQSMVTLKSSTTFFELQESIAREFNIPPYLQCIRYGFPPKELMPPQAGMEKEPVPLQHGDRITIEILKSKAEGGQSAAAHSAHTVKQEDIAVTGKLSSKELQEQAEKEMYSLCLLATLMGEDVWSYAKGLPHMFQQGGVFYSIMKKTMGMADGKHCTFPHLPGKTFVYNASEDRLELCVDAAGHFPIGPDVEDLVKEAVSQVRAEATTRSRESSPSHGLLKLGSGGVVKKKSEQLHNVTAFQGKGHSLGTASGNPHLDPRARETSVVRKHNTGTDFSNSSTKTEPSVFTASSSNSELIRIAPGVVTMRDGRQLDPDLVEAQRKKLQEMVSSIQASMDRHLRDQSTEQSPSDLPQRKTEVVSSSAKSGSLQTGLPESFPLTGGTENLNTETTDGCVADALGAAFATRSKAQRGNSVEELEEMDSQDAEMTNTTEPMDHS
inactive: erlotinib -0.054 | [1] -0.04 | [2] -0.002 | [3] 0.053 | [4] -0.037 | [5] 0.041 | [6] 0.006 | [7] 0 | [8] 0.038 | IRAK-1-4 Inhibitor I -0.035

ZC2HC1A (UniProt Q96GY0)
inactive: erlotinib 0 | [1] -0.134 | [2] 0.058 | [3] 0.18 | [4] 0.073 | [5] -0.043 | [6] -0.1 | [7] -0.054 | [8] 0.009 | IRAK-1-4 Inhibitor I -0.012

YRDC (UniProt Q86U90)
inactive: erlotinib 0.009 | [1] 0.03 | [2] -0.001 | [3] -0.018 | [4] -0.021 | [5] 0.036 | [6] 0.081 | [7] -0.065 | [8] 0.006 | IRAK-1-4 Inhibitor I -0.02

YES1 (UniProt P07947)
inactive: erlotinib -0.045 | [1] 0.064 | [2] 0.005 | [3] -0.045 | [4] -0.023 | [5] -0.031 | [6] -0.105 | [7] 0.027 | [8] 0.016 | IRAK-1-4 Inhibitor I 0.003

YTHDF3 (UniProt Q7Z739)
UniProt Q7Z739, sequence (Q7Z739 whole entry, looked up): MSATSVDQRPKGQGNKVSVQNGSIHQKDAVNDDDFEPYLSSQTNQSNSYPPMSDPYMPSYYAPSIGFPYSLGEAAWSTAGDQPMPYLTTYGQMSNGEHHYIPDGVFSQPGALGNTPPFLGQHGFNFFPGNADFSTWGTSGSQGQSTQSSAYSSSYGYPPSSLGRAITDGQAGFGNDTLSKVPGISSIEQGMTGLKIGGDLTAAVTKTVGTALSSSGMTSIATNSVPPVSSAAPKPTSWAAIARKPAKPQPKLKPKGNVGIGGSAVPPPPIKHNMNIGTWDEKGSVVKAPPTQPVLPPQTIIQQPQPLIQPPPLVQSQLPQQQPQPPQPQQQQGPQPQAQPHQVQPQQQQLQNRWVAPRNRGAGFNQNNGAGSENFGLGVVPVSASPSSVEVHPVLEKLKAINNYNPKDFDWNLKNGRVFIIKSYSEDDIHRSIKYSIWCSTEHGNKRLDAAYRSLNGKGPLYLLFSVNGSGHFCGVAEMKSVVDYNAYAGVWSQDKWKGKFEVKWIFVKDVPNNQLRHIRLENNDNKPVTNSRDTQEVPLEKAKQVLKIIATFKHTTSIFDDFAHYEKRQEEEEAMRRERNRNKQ
inactive: erlotinib -0.009 | [1] -0.003 | [2] -0.035 | [3] -0.029 | [4] 0.089 | [5] -0.183 | [6] 0.003 | [7] -0.04 | [8] 0.036 | IRAK-1-4 Inhibitor I 0.12

ZMYM1 (UniProt Q5SVZ6)
inactive: erlotinib -0.041 | [1] -0.027 | [2] -0.002 | [3] 0.021 | [4] 0.007 | [5] -0.036 | [6] 0.041 | [7] 0.043 | [8] 0.025 | IRAK-1-4 Inhibitor I -0.008

WDR7 (UniProt Q9Y4E6)
UniProt Q9Y4E6, sequence (Q9Y4E6 whole entry, looked up): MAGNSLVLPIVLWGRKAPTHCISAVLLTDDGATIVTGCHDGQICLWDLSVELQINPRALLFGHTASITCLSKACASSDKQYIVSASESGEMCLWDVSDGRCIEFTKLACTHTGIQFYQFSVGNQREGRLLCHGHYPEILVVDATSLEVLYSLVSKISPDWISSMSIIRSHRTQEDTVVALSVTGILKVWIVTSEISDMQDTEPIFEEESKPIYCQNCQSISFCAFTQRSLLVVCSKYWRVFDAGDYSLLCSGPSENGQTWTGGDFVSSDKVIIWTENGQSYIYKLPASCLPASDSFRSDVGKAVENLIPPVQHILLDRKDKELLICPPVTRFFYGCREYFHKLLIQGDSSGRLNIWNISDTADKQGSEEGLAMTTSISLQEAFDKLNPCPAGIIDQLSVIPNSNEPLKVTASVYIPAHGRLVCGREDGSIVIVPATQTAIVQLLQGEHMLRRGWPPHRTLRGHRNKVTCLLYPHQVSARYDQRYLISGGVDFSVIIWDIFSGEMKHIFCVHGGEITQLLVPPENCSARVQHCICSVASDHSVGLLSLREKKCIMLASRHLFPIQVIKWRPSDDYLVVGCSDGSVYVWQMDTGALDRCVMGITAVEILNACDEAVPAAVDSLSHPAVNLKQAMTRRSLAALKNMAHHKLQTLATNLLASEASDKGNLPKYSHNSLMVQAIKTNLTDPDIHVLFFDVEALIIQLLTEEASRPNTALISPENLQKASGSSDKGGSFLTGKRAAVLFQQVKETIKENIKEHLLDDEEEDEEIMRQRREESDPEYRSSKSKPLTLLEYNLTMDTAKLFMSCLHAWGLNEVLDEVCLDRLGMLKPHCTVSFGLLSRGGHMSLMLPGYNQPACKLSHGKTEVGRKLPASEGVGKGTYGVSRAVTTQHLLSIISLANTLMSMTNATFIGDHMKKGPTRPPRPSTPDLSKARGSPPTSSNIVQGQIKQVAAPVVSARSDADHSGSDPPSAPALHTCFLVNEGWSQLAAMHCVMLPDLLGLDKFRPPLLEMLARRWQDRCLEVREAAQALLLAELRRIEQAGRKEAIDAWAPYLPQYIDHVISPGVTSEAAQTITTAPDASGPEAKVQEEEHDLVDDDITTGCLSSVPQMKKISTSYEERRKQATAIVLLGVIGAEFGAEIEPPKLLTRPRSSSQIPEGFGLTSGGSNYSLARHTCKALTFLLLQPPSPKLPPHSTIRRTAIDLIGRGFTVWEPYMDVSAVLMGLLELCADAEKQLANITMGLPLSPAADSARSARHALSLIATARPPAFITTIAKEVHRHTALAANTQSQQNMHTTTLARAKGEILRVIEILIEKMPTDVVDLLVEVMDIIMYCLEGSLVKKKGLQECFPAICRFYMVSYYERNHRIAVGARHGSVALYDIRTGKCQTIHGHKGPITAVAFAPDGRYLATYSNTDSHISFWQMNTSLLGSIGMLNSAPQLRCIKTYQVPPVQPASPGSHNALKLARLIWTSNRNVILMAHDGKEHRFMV
inactive: erlotinib 0.05 | [1] -0.076 | [2] -0.016 | [3] -0.059 | [4] -0.001 | [5] -0.005 | [6] -0.038 | [7] 0.018 | [8] 0.042 | IRAK-1-4 Inhibitor I 0.01

WRB (UniProt O00258)
UniProt O00258, sequence (O00258 whole entry, looked up): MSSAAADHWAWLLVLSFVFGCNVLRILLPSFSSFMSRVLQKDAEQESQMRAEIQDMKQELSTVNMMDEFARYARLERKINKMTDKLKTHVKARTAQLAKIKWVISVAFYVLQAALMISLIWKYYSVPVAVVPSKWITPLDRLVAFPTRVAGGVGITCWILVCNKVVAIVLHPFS
inactive: erlotinib -0.043 | [1] 0.208 | [2] 0.027 | [3] 0.002 | [4] -0.009 | [5] -0.002 | [6] 0.049 | [7] 0.051 | [8] -0.064 | IRAK-1-4 Inhibitor I 0.101
